# Source: PubChem BioAssay
# MCF10A rerep – A quantitative high throughput screen for small molecules that induce DNA re-replication in MCF 10a normal breast cells; MCF 10A DNA re-replication, Hoechst nuclear intensity, 48 h; Potency, µM (series often up to 46.1 µM), usual class: activators; 2.9% of 350,000 active; AID 624296, 2012; also: nearly all actives have a fitted effect of over 50% in size
# KB-V1 cytotox – qHTS assay for MDR1-selective chemotherapeutics: Primary screen using the drug-selected MDR subline cells KB-V1; KB-V1 MDR cells viability, CellTiter-Glo, 72 h; Potency, µM (series often up to 46.1 µM), actives largely listed as cytotoxic; 3.4% of 400,000 active; AID 1347076, 2019; also: nearly all actives have a fitted effect of over 60% in size
#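 Luminescent ATP read-out (CellTiter-Glo, 10 min) measures survival of drug-selected KB-V1 MDR cells after 72 h, 37 degrees C compound exposure. Medium: phenol-red-free DMEM, 10% FBS. Values from fitted concentration-response curves.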
# SW480 rereplic – A quantitative high throughput screen for small molecules that induce DNA re-replication in SW480 colon adenocarcinoma cells. AID 624297, 2012. SW480 DNA re-replication, Hoechst DNA content imaging, 48 h. 1.8% of 340,000 active. Potency, µM (titrated, usually from 46.1 µM), usual class: activators; also: nearly all actives have a fitted effect of over 55% in size
#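 Treated cells incubate 48 hr (37 C, 5% CO2), are stained 40 min with Hoechst, and nuclear fluorescence is enumerated; a rise in nuclei with high DNA signal marks re-replication.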
# IL1B secr inh – qHTS for Inhibitors of Inflammasome Signaling: IL-1-beta AlphaLISA Primary Screen | THP-1 LPS/ATP IL-1B secretion, AlphaLISA, 16 h; active compounds read low | activity change, % at 57.5 µM | 4.7% of 360,000 active; in the data active = activity change below about -50%; inconclusive = mostly about -30% to -49%
#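 Secreted IL-1B measured by AlphaLISA bead assay after 16 h compound exposure of THP-1 cells; compounds (final up to 57.5 uM) added 1 h before LPS (250 ng/mL) and ATP (1.25 mM) stimulation; lower signal means less secretion.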
# KB-3-1 cytotox – qHTS assay for MDR1-selective chemotherapeutics: Primary screen using the parental adenocarcinoma cell KB-3-1. AID 1347075, 2019. KB-3-1 viability, CellTiter-Glo ATP luminescence, 72 h. Potency, µM (highest dose often 46.1 µM), actives largely listed as cytotoxic. 1.4% of 400,000 active; also: nearly all actives have a fitted effect of over 60% in size
#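 Cells are dispensed, compounds pinned in, plates held at 37 °C for 72 h, then CellTiter-Glo is added and luminescence read after 10 minutes. Cell line: parental KB-3-1 in phenol-red-free DMEM, 10% FBS.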
# Hits are given with their value; – = inactive; ? = inconclusive; · = not tested or not shown; [ ] = dose if it differs, or a comment. This is a sample that favours compounds with a hit; in the whole collection about 9.9% have one here. Unless noted, calls follow the shape of the dose curve; as a rule, active = well fitted curve in the direction sought with a large enough effect; inconclusive = small, poorly fitted or top-dose-only effect, or another doubt; inactive = no such curve, though single readings can be large; an effect the other way counts as inactive or inconclusive.
SMILES,MCF10A rerep,KB-V1 cytotox,SW480 rereplic,IL1B secr inh,KB-3-1 cytotox
O=C(Nc1ccc(F)cc1)N1CCC(c2nc3c(nnn3Cc3ccccc3Cl)c(=O)[nH]2)CC1,–,–,–,-74,–
Cc1cc(N2CCCCCC2)nc(-c2ccccc2O)n1,?,–,?,–,?
CCCCCc1ccc(OCCCC[n+]2ccc(C)cc2)c(CCCCC)c1,–,–,–,-100,5.8µM
CCOC(=O)C(C(=O)Nc1ccc(C)cc1)C1CCCCC1 (stereo not drawn),–,9.2µM,?,–,23.1µM
CCOc1ccc(N(CC(=O)Nc2ccc(OC)cc2)C2=NC3CS(=O)(=O)CC3S2)cc1 (stereo not drawn),–,–,–,-58.4,–
CC(=O)Nc1cc([N+](=O)[O-])ccc1OCc1ccccc1,–,18µM,–,–,–
O=C(CN1C(=O)COc2ccccc21)N(Cc1ccc2c(c1)OCO2)CC1CCCO1 (stereo not drawn),?,4.1µM,–,–,–
CC(=O)c1cccc(-c2ccnc3c2CC(C(=O)NCC2CC2)O3)c1 (stereo not drawn),·,–,·,–,?
COCCNC(=S)NN=C1CCC(c2ccccc2)CC1 (stereo not drawn),–,–,?,–,–
Cn1c(SCC(=O)Nc2ccccc2O)nnc1-c1ccco1,–,·,–,–,·
Cc1ccccc1Nc1nnc(SCC(=O)c2c(N)n(C3CC3)c(=O)[nH]c2=O)s1,–,–,–,–,–
Cc1nn(-c2ccccc2)c(C)c1C(=O)OCC(O)=C(C#N)c1nc2ccccc2[nH]1,18.4µM,–,?,–,–
CCCCOc1ccc(C(=O)N/N=C/c2ccc(OCCN3CCCCC3)c(OC)c2)cc1,?,?,?,-80.5,?
C=CCn1c(N)c(C(=O)OC(C)CC)c2nc3ccccc3nc21 (stereo not drawn),–,8.2µM,–,?,–
COc1cc2c(cc1OC)CN(C(=O)CCC(=O)c1ccc(F)cc1)CC2,?,?,?,–,16µM
CCn1c(-c2csc3c2CCCC3)n[nH]c1=S,–,?,–,–,–
COc1ccc(Cc2nnc(NC(=O)c3ccccc3[N+](=O)[O-])s2)cc1,23µM,–,–,–,–
O=C(Nc1ccc2ccccc2c1)Nc1nnc(-c2cccnc2)s1,·,–,·,·,?
Cn1c(Oc2ccc(F)cc2F)c(C=O)c2ccccc21,–,–,–,-88,–
Cc1cnc(C(=O)OCC(=O)Nc2ccc(OCc3ccccc3)cc2)cn1,–,·,–,–,·
CNc1ncnc2c1cnn2-c1ccc(C)c(C)c1,·,–,·,·,–
O=C(CCCn1c(SCC(=O)NCC2CCCO2)nc2ccccc2c1=O)NCc1ccccc1 (stereo not drawn),–,–,–,–,–
CN(CC(=O)Nc1ccc(Cl)c(Cl)c1)C(=O)C12CC3CC(CC(C3)C1)C2,?,?,–,-54,–
Cc1cc(C)cc(C(=O)NCC(=O)N2CCN(C(c3ccccc3)c3ccccc3)CC2)c1,16µM,18µM,?,–,?
COc1cc(/C=N/NC(=O)c2cccc(NC(=O)c3ccccc3)c2)ccc1O,–,–,–,?,–
SMILES,MCF10A rerep,KB-V1 cytotox,SW480 rereplic,IL1B secr inh,KB-3-1 cytotox
COc1ccccc1CNC(=O)c1ccc(CSc2nc3ccncc3n2Cc2cccc(F)c2)cc1,·,–,·,·,–
OC(COc1ccc2ccccc2c1Br)Cn1cnc(-c2ccccc2)c1 (stereo not drawn),?,–,–,-95.8,–
CC1(C)C(CSc2nc3ccccc3[nH]2)C1(Cl)Cl (stereo not drawn),?,–,?,?,–
C=CCc1cccc(/C=N/NC(=O)CNc2ccccc2OC)c1O,?,?,16µM,–,?
O=C1c2ccccc2C(c2nnnn2-c2ccc3c(c2)OCCO3)N1Cc1cccs1 (stereo not drawn),·,?,·,–,–
CC(=O)C1=C(O)C(=O)N(c2ccc(O)cc2)C1c1ccccc1Cl (stereo not drawn),–,–,–,–,–
COc1cc(NC(=O)c2c(C)nn(-c3ccc(F)cc3)c2-n2cccc2)cc(OC)c1,·,–,·,·,–
Fc1cccc(NCCc2c[nH]c3ccccc23)n1,–,–,–,–,–
N#CCC(=O)Nc1ccc(C(=O)OCC(=O)N(C2CCCCC2)C2CCCCC2)cc1,?,–,?,–,–
Cc1ccc(C(=O)OCC(=O)N(C)c2ccccc2)c(C)c1,–,–,?,?,–
CCOC(=O)C1CCN(S(=O)(=O)c2cc(Br)cc3c2N(C(C)=O)C(C)C3)CC1 (stereo not drawn),–,–,–,–,–
Cc1cccc(C)c1NC1=NC2(CCCCC2)N=C(N)N1,–,–,–,?,–
CC(=O)Oc1ccc2c(=O)c(Oc3ccccc3)coc2c1OC(C)=O,?,13µM,?,–,?
O=C(CSC1CS(=O)(=O)c2cc([N+](=O)[O-])ccc21)NNC(=O)c1ccccc1 (stereo not drawn),?,–,9.2µM,–,–
Nc1c(C(=O)CSc2nc3ccccc3o2)c(=O)[nH]c(=O)n1C1CC1,?,–,–,–,1.3µM
O=C(c1ccc(C(F)(F)F)cc1)N1CCC(=O)N(C(COCc2ccccc2)Cc2ccccc2)CC1 (stereo not drawn),?,–,?,-55,–
CCOC(=O)c1c(C)c(C(=O)OCC)n(C)c1C,–,–,–,–,–
S=C1SCN(CCc2ccccc2)CN1CCc1ccccc1,·,–,·,–,?
CCc1ccc(NC(=O)N(C2CCCCC2)C(C)c2cccnc2)cc1 (stereo not drawn),–,20.6µM,–,–,–
CCN(CC)c1ccc(S(=O)(=O)N2CCOCC2)cc1NC(=O)COC(=O)C1=COCCO1,–,–,?,–,–
CCN(CC)c1ccc(-c2nc(-c3ccco3)no2)cc1[N+](=O)[O-],·,–,·,·,–
Cc1cc(N2CCC(C)CC2)nc(SCC(=O)c2ccccc2)n1,?,?,–,-61.7,–
COc1ccc(CN(C(=O)/C=C/C(=O)c2ccc(OC)cc2O)C(C(=O)NC2CCCCC2)c2ccncc2)cc1 (stereo not drawn),–,2.59µM,?,?,–
CCOC(=O)C1(S(=O)(=O)c2ccccc2)CCN(Cc2ccc(Cl)cc2)CC1,–,10µM,–,–,?
COc1ccc(C2=Nc3ccc(OC(F)(F)F)cc3NC(c3cccnc3)=N2)cc1,·,–,·,·,–
O=C(Nn1c(SCc2ccc(F)cc2)nc2ccsc2c1=O)c1ccccc1,?,4.1µM,–,–,–
COc1cc(/C=C/C(=O)c2ccccc2O)cc(OC)c1OC,?,–,?,-98.1,?
COc1ccc(CN2C[C@@H](CO)O[C@@H](n3cnc4c(NC5CCC5)ncnc43)C2)cc1,·,–,·,–,–
CC(C)c1ccc(CNC(=O)CCc2ccccc2)cc1,–,–,–,–,–
